# Laboratory results reported in PubChem BioAssay (Tox21).
# “And” between values parts separate entries of the source, which are not always exact repeats. Equal entries are not always repeated. Inconclusive results are not listed. A number with no mark means an inactive call. The source made the active and inactive calls. Calls follow the shape of the dose curve; as a rule, active = well fitted activation curve with a large enough effect in the repeat runs; inconclusive = weak or mixed curves; inactive = flat fitted curve, though single readings scatter.
# Assay: A CellTox Green Cytotoxicity Assay to monitor cytotoxicity in HepG2 cells - 40 hour (AID 1224879); also: nearly all actives have a fitted effect of over 40% in size
# Settings: CellTox Green fluorescence; series mostly up to 76.8 µM; cytotoxicity increase: at the top concentration
# Description: National Center for Advancing Translational Sciences [NCATS]
# NIH Chemical Genomics Center [NCGC]
# U.S. Environmental Protection Agency [EPA]
# National Institutes of Environmental Health Sciences [NIEHS]
# National Toxicology Program [NTP]
# Cell-based models are critical for drug discovery. Determining the natural cytotoxic effects resulting from test compounds is an essential research activity. A CellTox Green Cytotoxicity Assay to monitor cytotoxicity in real time of continues cell culture during 40 hours of the compound treatment was used to screen Tox21 10K library compounds in HepG2 cells. CellTox Green Cytotoxicity Assay is a nonlytic, homogeneous, biofluorescent method to measure cytotoxicity in cell culture after experimental manipulation. The assay system uses a proprietary asymmetric cyanine dye that is excluded from viable cells but preferentially stains the dead cell's DNA. […] Viable cells produce no appreciable increases in fluorescence. Therefore, the fluorescence signal produced by the binding interaction with dead cell DNA is proportional to cytotoxicity.
# The mixture of HepG2 cell suspension and reagents were dispensed at 600cells/6 ul/well in 1536-well tissue culture treated black solid bottom plates using a Multidrop dispenser. After the assay plates were incubated at a 37 C/5% CO2 incubator for 5 hours, 23 nL of compounds dissolved in DMSO, positive and negative controls was transferred to the assay plate by a pintool work station. The plates were incubated at 37 C for 40 hours. The fluorescence intensity were measured at 0h, 8h, 16h, 24h, 32h and 40h time points using ViewLux plate reader during compound treatment.
# % is scaled to controls: 0 for no effect and ±100 for the full control effect; potency is read from the fitted curve at half-maximal effect.
SMILES,cytotoxicity increase,Potency
COc1ccc2c(c1)c(CC(=O)OC/C=C(\C)CC/C=C(\C)CCC=C(C)C)c(C)n2C(=O)c1ccc(Cl)cc1,0.854% [at 35.3 µM],
O[C@@H]([C@H](O)[C@H](O)CBr)[C@H](O)CBr,-1.83%,
OC[C@@H](O)[C@@H](O)CO,-1.44%,
CN(C)C(=O)COC(=O)Cc1ccc(OC(=O)c2ccc(N=C(N)N)cc2)cc1,-8.71% [at 35.3 µM],
CCCCOC(=O)CO,-13.8%,
O=c1oc2cc(O)ccc2c2oc3cc(O)ccc3c12,-8.9%,
O=C1CCc2cc(OCCCCc3nnnn3C3CCCCC3)ccc2N1,6.6% [at 35.3 µM],
COC(=O)Nc1nc2ccc(C(=O)c3ccccc3)cc2[nH]1,,0.268 µM (active)
Clc1ccnc(Cl)n1,-18.8%,
Cc1nc2n(c(=O)c1CCN1CCC(c3noc4cc(F)ccc34)CC1)CCCC2,-10.8% [at 35.3 µM],
Nc1cc(Cl)c(O)c(Cl)c1,-12.7%,
COc1cc(/C=C/c2ccccc2)oc(=O)c1,-0.759%,
O=C(O)c1cc(-c2ccc(F)cc2F)ccc1O,-4.94% [at 35.3 µM],
CN(C)CCN1CCN(c2cccc(Cl)c2)C1=O,-17.4% [at 35.3 µM],
CCCCC(CC)COC(=O)CCCCC(=O)OCc1ccccc1 (stereo not given),-6.17%,
C#C[C@]1(OC(C)=O)CC[C@H]2[C@@H]3CCC4=C[C@@H](OC(C)=O)CC[C@@H]4[C@H]3CC[C@@]21C,3.34% [at 35.3 µM],
COc1ccc2cc1Oc1ccc(cc1)C[C@H]1c3c(cc4c(c3Oc3cc5c(cc3OC)CCN(C)[C@@H]5C2)OCO4)CCN1C,,21.3 µM (active)
COC1=C(OC)C(=O)C(CCCCCCCCCCO)=C(C)C1=O,-1.2% [at 35.3 µM],
OCC(F)(F)F,-0.773%,
CC(C)(C)c1ccc(C(O)CCCN2CCC(C(O)(c3ccccc3)c3ccccc3)CC2)cc1 (stereo not given),,5.35 µM (active)

SMILES,cytotoxicity increase,Potency
Nc1ccc(NCCO)c([N+](=O)[O-])c1,-19.9%,
CCC(C)[O-].CCC(C)[O-].CCOC(=O)/C=C(/C)[O-].[Al+3],-3.1%,
CCCCCCCCCCCCCC[N+](C)(C)Cc1ccccc1,,22.2 µM (active) and 15.1 µM (active) and 14.1 mM (active)
Nc1nc(N)nc(-c2cc(Cl)ccc2Cl)n1,7.86% [at 35.3 µM],
Nc1nc(-c2ccccc2)cs1,2.94%,
CCCCC(CC)CN1CN(CC(CC)CCCC)CC(C)(N)C1 (stereo not given),,19 µM (active)
C[C@H]1NCc2cc(-c3ccc4c(=O)c(C(=O)O)cn(C5CC5)c4c3OC(F)F)ccc21,1.86% [at 15.8 µM],
OC/C=C/CO,-4.81%,
Cc1c(N)cccc1C(F)(F)F,3.02% [at 35.3 µM],
O=C(O)c1cccc(C(F)(F)F)c1,-0.41%,
CCC(CC)C(C)CCOC(C)=O (stereo not given),-2.28%,
C#C[C@]1(OC(C)=O)CC[C@H]2[C@@H]3CCC4=C/C(=N/O)CC[C@@H]4[C@H]3CC[C@@]21CC,28.6% [at 35.3 µM],
O=C(O)CN(CCN(CC(=O)O)CC(=O)O)CC(=O)O,,1.96 µM (active)
CC(=O)CC(=O)Nc1ccc(S(=O)(=O)O)cc1,-9.22%,
C=CC(=O)Nc1cc2c(Nc3ccc(F)c(Cl)c3)ncnc2cc1OCCCN1CCOCC1,,6.01 µM (active)
CC(C)=CCC1=C(O)c2ccccc2C(=O)C1=O,1.75%,
Clc1sc(Cl)c(Cl)c1Cl,-2.71%,
OC[C@H]1O[C@H](O[C@H]2O[C@H](CO)[C@@H](O)[C@H](O)[C@H]2O)[C@H](O)[C@@H](O)[C@@H]1O,-2.83%,
CCCCCCCCCCCCCC[N+](C)(C)C,,7.5 µM (active) and 15.5 µM (active) and 19 µM (active)
CC1=CCC(=C(C)C)CC1,-7.76%,
